Paper PMC4336329 (PLoS ONE, 2015)
Among all 310,000 compounds or so, about 14,000 (4.5%) showed an effect of 50% or more. Effects have a minus sign here. For the sample, strong results were picked, then their nearest neighbours and some compounds at random.

Target: human ether-à-go-go-related gene (hERG) potassium channel (human, UniProt Q12809)
Experiment: primary screen, population patch clamp on CHO cells stably expressing hERG; higher = less effect of the substance
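Further: peak tail current of the secondary pulse compared with the same well before compound.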

human ether-à-go-go-related gene (hERG) potassium channel, sequence (Q12809 whole entry, looked up): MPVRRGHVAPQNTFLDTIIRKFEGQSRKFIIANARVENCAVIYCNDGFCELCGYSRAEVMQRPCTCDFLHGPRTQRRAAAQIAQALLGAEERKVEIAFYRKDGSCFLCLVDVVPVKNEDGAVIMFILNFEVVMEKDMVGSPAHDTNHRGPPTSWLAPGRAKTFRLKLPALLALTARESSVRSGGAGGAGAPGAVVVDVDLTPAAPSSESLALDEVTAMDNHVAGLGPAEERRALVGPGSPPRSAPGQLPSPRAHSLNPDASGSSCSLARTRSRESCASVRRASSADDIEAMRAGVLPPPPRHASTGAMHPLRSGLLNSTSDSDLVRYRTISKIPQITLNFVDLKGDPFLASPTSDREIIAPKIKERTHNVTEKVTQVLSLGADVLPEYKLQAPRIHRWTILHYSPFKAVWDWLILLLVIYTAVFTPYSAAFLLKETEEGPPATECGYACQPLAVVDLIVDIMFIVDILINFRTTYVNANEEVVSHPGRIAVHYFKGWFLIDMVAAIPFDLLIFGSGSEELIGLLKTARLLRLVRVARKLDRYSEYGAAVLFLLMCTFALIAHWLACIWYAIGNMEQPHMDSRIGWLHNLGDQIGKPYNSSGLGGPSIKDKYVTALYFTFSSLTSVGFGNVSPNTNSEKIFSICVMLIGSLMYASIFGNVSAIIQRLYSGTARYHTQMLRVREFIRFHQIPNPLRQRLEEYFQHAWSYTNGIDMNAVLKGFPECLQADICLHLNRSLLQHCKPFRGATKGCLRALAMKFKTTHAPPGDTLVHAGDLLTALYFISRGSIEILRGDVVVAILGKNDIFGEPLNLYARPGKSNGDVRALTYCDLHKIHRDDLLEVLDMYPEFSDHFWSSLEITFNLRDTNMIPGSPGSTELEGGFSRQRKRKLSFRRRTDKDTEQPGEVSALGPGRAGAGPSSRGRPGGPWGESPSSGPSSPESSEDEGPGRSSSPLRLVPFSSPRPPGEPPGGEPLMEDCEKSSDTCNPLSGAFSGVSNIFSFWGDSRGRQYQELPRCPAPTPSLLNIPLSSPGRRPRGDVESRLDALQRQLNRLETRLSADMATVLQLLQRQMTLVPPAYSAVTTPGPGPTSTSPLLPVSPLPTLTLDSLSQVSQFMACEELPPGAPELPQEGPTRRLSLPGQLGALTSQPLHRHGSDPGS

| Compound | hERG current change (%, negative = inhibition) at 10uM [%] |
| --- | --- |
| CC(=O)OCc1cc2cccc(C)c2[nH]c1=O | -9.76 |
| CC12CCC(=O)N1C(C(=O)OCc1c(Cl)cccc1Cl)CS2 (centres unmarked) | -4.54 |
| CC1(C(=O)N2CCN(c3ccc([N+](=O)[O-])cc3)CC2)CC1(Cl)Cl (centres unmarked) | -72.7 |
| O=C1C2C(c3ccccc3)CC=CC2[C@H](c2ccc(C(F)(F)F)cc2)N1Cc1ccccc1 (some centres unmarked) | -2.51 |
| COc1ccc(CNC(=O)Cn2nc([N+](=O)[O-])c(Br)c2C)cc1OC | -10.2 |
| O=C(C1CCCN(CCCc2ccccc2)C1)N1CCCCCC1.O=C(O)C(=O)O (centres unmarked) | -46.2 |
| CCOC(=O)C1CCN(CC(O)COc2ccc(C(C)=O)cc2)CC1.Cl (centres unmarked) | -47.7 |
| CCN(CC)C(=O)CN(C#N)c1nc(C)cc(C)n1 | 19.4 |
| Cc1ccc2c(c1)N(CCCC(=O)Nc1cccc(C(F)(F)F)c1)C(=O)CO2 | 12.9 |
| COc1cc(SC)ccc1C(=O)N1CCN(c2ccc(O)cc2)CC1 | -34.2 |
| Cc1nc(-n2nnc3cc(C)c(C)cc32)c2c3c(sc2n1)CCCC3 | -1.48 |
| Cc1ccc(C)c(OCc2nc3ccc(S(=O)(=O)Nc4c(C)n(C)n(-c5ccccc5)c4=O)cc3[nH]2)c1 | 7.31 |
| Cc1cc2nc3n(c2cc1C)CC1CC(C(=O)NCCC(C)C)N(C)C31 (centres unmarked) | 1.81 |
| Cc1ccccc1-n1c(-c2csc(C)c2C)n[nH]c1=S | 17.6 |
| CSc1cccc(NC(=O)C2CCCN(S(=O)(=O)c3cccs3)C2)c1 (centres unmarked) | 3.76 |
| CCOC(=O)Cn1c(=NC(=O)c2cccs2)sc2cc(C(=O)OC)ccc21 | 17.4 |
| Cc1c(O)ccc2c(CN3CCN(C/C=C/c4ccccc4)CC3)cc(=O)oc12 | -64.1 |
| COc1ccc(C(CNC(=O)COc2ccccc2OC)N2CCCCC2)cc1 (centres unmarked) | -19.5 |
| O=C(c1ccc([N+](=O)[O-])cc1)N1CCSC1c1ccccc1 (centres unmarked) | -39.3 |

| Compound | hERG current change (%, negative = inhibition) at 10uM [%] |
| --- | --- |
| CCC1CCCCN1C(=O)c1cc2c(=O)n3cccc(C)c3nc2s1 (centres unmarked) | 4.01 |
| Cc1ccc(C)c(N2CCN(CCCNC(=O)CCC(=O)N3CCOc4ccc(Cl)cc43)CC2)c1 | -55.9 |
| COc1ccc2[nH]c3c(NCCN(C(C)C)C(C)C)ncnc3c2c1 | -70.7 |
| NC(=O)COn1c(SCC(N)=O)nc2ccccc2c1=O | 19.3 |
| CCOC(=O)C1CSC(CC(=O)Nc2ccc(OC(F)(F)F)cc2)C(=O)N1 (centres unmarked) | -56.3 |
| NS(=O)(=O)c1ccc(NC(=O)c2ccc3c(c2)OCO3)cc1 | 11.3 |
| COc1ccc(C(C)=O)cc1CSc1nc2cc(Cl)ccc2o1 | 9.66 |
| NC(=O)CC(NC(=O)Cc1ccc(Br)cc1)c1ccc(N2CCc3ccccc3C2)c([N+](=O)[O-])c1 (centres unmarked) | -2.08 |
| CCOc1ccccc1CN1CCN(C2CCOCC2)CC1CCO (centres unmarked) | 9.47 |
| COc1ccc(N2CC(C(=O)Nc3nc4ccccc4s3)CC2=O)cc1 (centres unmarked) | -48.9 |
| CCC(=O)N1CCN(c2nc(-c3ccc(Cl)cc3)cs2)CC1 | -25 |
| CC1N=C2c3ccccc3N=C(SCc3cc(=O)n4cc(Cl)ccc4n3)N2C1=O (centres unmarked) | -63.6 |
| COC(=O)C1=C(C(=O)c2ccc(C)cc2)C(c2ccc(OC)c(OC)c2)n2nnnc2N1 (centres unmarked) | 3.59 |
| Cc1ccc(OCC(=O)NNC(=O)C2CCN(c3ncnc4sc(C)c(C)c34)CC2)cc1 | -50.7 |
| COc1ccc(OC)c(N2C(=O)CC(Cc3ccc(C)cc3)C2=O)c1 (centres unmarked) | -2.87 |
| CN(C)C(N)=NCCC[C@H](N)C(=O)O.Cl | 9.67 |
| CNc1nc(N)c([N+](=O)[O-])c(NCc2ccccc2)n1 | -1.09 |
| CN1CCN(c2ccccc2NC(=O)c2ccc(-c3ccc(Cl)cc3Cl)o2)CC1 | -3.82 |
| CCN(CC(=O)Nc1ccc2c(c1)OCCO2)C(=O)CC(NC(C)=O)c1ccccc1 (centres unmarked) | 18.7 |

| Compound | hERG current change (%, negative = inhibition) at 10uM [%] |
| --- | --- |
| Cc1cc(C)c2c(n1)nn1c(N3CCN(c4ccccc4C)CC3)cc(C)nc21 | 7.78 |
| COc1ccc(C(=O)NCC(=O)OCc2ccc([N+](=O)[O-])cc2)cc1 | -58.3 |
| CCN1/C(=C/C=C/C=C/c2sc3ccccc3[n+]2CC)Sc2ccccc21.[I-] | -78.9 |
| CCCCN1C(=O)C(NC(=O)C2CC2)(C(F)(F)F)C2=C1CC(C)(C)CC2=O (centres unmarked) | 10.9 |
| O=C(Cn1nc(-c2ccccc2)nc1-c1ccccc1)OC1CCCCC1 | 7.88 |
| COc1cc2c(cc1OC)C(C)N(C(=O)C1COc3ccccc3O1)CC2 (centres unmarked) | -35.3 |
| CC1(C)Cc2nc(-c3ccccc3)nc(SCC(O)CO)c2CO1 (centres unmarked) | -15.8 |
| CCOc1ccc(/C=N/NC(=O)c2ccc(Cn3cc([N+](=O)[O-])cn3)o2)cc1 | -31.4 |
| COc1ccc(CCNC(=O)C2CCN(C(=O)c3ccccc3)CC2)cc1 | 2.13 |
| C/C(=N\NC(=O)Nc1ccccc1)c1ccccc1 | 9.14 |
| O=C1NC(=O)C(CCc2ccncc2)(Cc2cccc(Cl)c2Cl)C(=O)N1c1ccc(Br)cc1 (centres unmarked) | -11 |
| COc1ccc(NC(=O)COc2ccc(C)cc2)c([N+](=O)[O-])c1 | 7 |
| COc1c(C)cc(C(=O)C2CCCN(Cc3cccc(C)n3)C2)cc1C (centres unmarked) | -48.7 |
| CN(C)CCCN(C(=O)c1ccc(S(=O)(=O)N2CCOCC2)cc1)c1nc2ccc(F)cc2s1.Cl | -58.7 |
| O=C(c1ccc2ccccc2c1)N1CCN(S(=O)(=O)/C=C/c2ccccc2)CC1 | -31.9 |
| COc1ccc(N2CCN(C(=O)COc3ccccc3)CC2)cc1 | -20.6 |
| Nc1ccccc1C(=O)NCCCN1CCN(c2cccc(Cl)c2)CC1 | -71.4 |
| O=C(C1CCN(c2nc(-c3ccccc3)nc3c2CCC3)CC1)N1CCC(O)CC1 | -33.4 |
